PTEN del growth – growth suppressors of cells with PTEN tumor suppressor deletion | HCT116 PTEN-null viability, CellTiter-Glo, 60 h; active compounds read low | viability, % at 10 µM | 140,000 tested, 1.2% active;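 active = viability at or below a set limit, 4 SD under the median of all tested compounds, cut at about 3.7% in these data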;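 also: PTEN knockout HCT116 line with beta catenin targeted HCT116 as companion control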
ROMK mod – modulators of human ROMK potassium channel; P48048; Tet-inducible ROMK, thallium flux fluorescence; actives lie on both sides; B-score at 10 µM; 130,000 tested, 2% active; AID 1918;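 active = signal ratio slope over the read window, or its plate-corrected B-score, at least 3 SD from the plate mean, either direction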;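 also: B-score of the F/F0 ratio slope over 7 to 12 s after thallium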
Target sequence (P48048 whole entry, looked up): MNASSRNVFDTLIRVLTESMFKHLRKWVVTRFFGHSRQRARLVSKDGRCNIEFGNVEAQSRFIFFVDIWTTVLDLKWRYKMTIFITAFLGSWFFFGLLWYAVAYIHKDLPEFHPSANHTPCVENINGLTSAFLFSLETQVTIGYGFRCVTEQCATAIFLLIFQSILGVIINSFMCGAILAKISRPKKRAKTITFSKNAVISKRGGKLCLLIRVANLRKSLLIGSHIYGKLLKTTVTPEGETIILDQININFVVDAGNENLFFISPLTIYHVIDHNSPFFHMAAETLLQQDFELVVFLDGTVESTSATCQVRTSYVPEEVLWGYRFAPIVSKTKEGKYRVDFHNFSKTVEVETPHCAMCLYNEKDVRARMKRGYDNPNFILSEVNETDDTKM
L major viab – Leishmania major promastigote growth inhibition | Leishmania major promastigotes, resazurin fluorescence viability | inhibition, % at 10 µM | 200,000 tested, 9% active | AID 1063; in the data active = inhibition above about 50%;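 also: promastigotes grown with compound for 44 hours at 28 °C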
Insulin prom inh – TRM-6 insulin promoter activity inhibition | inhibition, % at 2 µM | 130,000 tested, 0.9% active | TRM-6 cells (human fetal islet line), insulin promoter-eGFP reporter, imaging; reporter expression induced with tamoxifen | AID 1273;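 active = inhibition above the mean plus 3 SD, with well images judged a real hit on visual review, cut at about 60% in these data, passing the limit was not always enough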
HCT116 bCat-KO – beta-catenin-lacking colon tumor cell growth suppression. 140,000 tested, 1.5% active. HCT116 beta-catenin knockout viability, CellTiter-Glo, 60 h; active compounds read low. AID 818. viability, % at 10 µM;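 active = viability at or under a set limit, the compound median less 4 SD, cut at about 6% in these data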;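 also: 0% = Hyamine 1622 control at 20 µM and 100% = untreated cell control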
p97 inhibitor – human p97 ATPase inhibition | P55072 | recombinant p97 ATPase, Kinase-Glo ATP luminescence, 3 h | inhibition, % at 8 µM | 220,000 tested, 0.42% active | AID 1481; in the data active = inhibition above about 15%;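 also: 0% = DMSO vehicle and 100% = wells lacking enzyme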
The depositor's hits bear a star; ? = inconclusive; . = no result given. An excerpt weighted towards active compounds, which were near 10% of everything screened.

SMILES | PTEN del growth | ROMK mod | L major viab | Insulin prom inh | HCT116 bCat-KO | p97 inhibitor
CCOc1ccc(NC(=O)[C@@H](NC(=O)c2ccccc2Br)C(C)C)cc1 | 88.1 | 0.0783 | 98.4* | -48.3 | 83.4 | -1.9
CN(C)CCN(C)Cc1ccccc1Sc1cccc2ccccc12 | 1.5* | -1.87 | 100.3* | -29.4 | 1.2* | -4.2
O=P(c1ccccc1)(c1ccccc1)N(c1ccccc1)c1ccccc1 | 45.2 | 2.09 | 64.7* | -23.7 | 42.7 | -9.2
CCCn1c2c(c(=N)c3c1CCC3)CCCC2 | 47.4 | 0.427 | 99.8* | 16.7 | 51.1 | 5.4
CC(C)(C)CC(=O)NC(=S)NCCc1ccccc1 | 89.5 | . | 89.8* | 6.7 | 93.5 | 0.6
O=C(/C=C/c1ccccc1[N+](=O)[O-])N1CCN(C(=O)c2ccco2)CC1 | . | 0.443 | -4.5 | . | . | 4.0
CCCN(CCC)CCCNC(=S)Nc1ccc2nc(N3CCCC3)cc(C)c2c1 | . | -0.362 | 87.2* | . | . | 4.6
Cc1ccc(N2C(=O)NC(C(F)(F)F)(C(F)(F)F)C3=C2CC(C)(C)CC3=O)cc1 | 88.8 | 0.239 | 51.0* | 18.5 | 91.4 | 2.4
CN1CCN(C(=O)c2ccc3ccccc3c2)CC1 | 99.3 | . | 87.0* | . | 107.3 | 5.3
COc1ccc(C(=O)C2CCCN(Cc3nc4ccccc4nc3C)C2)cc1OC (centres undefined) | . | -0.363 | 79.5* | . | . | -5.6
COc1ccc(C(=O)/C=C/c2ccc(OC)c(CN3CCOCC3)c2)cc1 | 13.8 | 1.01 | 86.0* | . | 12.1 | -3.1
OC(CNCC1COc2ccccc2O1)COCc1cccs1 (centres undefined) | 88.3 | . | 92.1* | ? | 89.1 | 1.8
COc1cc(C(=O)Nc2ccc(S(=O)(=O)N3CCOCC3)cc2)c([N+](=O)[O-])cc1OC | . | . | 2.8 | . | . | 0.6
COc1ccc(NC(=S)Nc2ccc3nccnc3c2)cc1 | 97.8 | . | 5.0 | . | 97.0 | -3.0
N#Cc1cc[n+](CC(=O)c2ccc(NC(=O)c3ccccc3)cc2)cc1 | . | . | . | . | . | 7.6
O=C(O)c1cccc(-c2ccc(/C=N/n3cnc4sc5c(c4c3=O)CCCC5)o2)c1 | . | -0.246 | . | . | . | 5.3
O=S(=O)(NC(=NCc1ccccc1)c1ccc(F)cc1)c1ccc(Cl)cc1 | . | -0.218 | 19.6 | . | . | -1.9
O=C(OCn1ncc(Cl)c(Cl)c1=O)c1ccc(C(F)(F)F)cc1 | 4.5 | . | 7.2 | -35.7 | 3.4* | 6.1
CCOC(=O)c1c(-c2ccccc2)csc1NC(=O)c1cc2ccccc2oc1=O | 98.8 | . | -4.1 | . | 99.8 | -1.7
COc1ccc(C(=O)Nc2ccc3cn[nH]c3c2)c(OC)c1 | . | -0.249 | 2.2 | 45.0 | . | 6.5
Cc1ccc2nc(C)c(Cl)c(=O)n2c1 | 96.3 | -0.01 | -0.6 | 41.7 | 102.6 | 3.9
CCc1cc(C(=O)c2ccc(OC)cc2)c(NC(=O)CCC(=O)O)s1 | . | . | . | . | . | 4.2
O=c1c2c(-c3cccs3)csc2ncn1-c1ccc(Br)cc1 | 66.3 | . | 17.6 | -34.2 | 60.6 | -0.9
O=C(NNC(=O)c1ccccc1C(=O)O)c1ccc(-c2ccccc2)cc1 | . | 0.189 | -3.4 | -100.0 | . | 2.0
COc1cc(-c2nc3cccc(C)n3c2NCC2CCCO2)ccc1O (centres undefined) | . | -1.27 | 5.3 | -50.0 | . | -1.1
SMILES | PTEN del growth | ROMK mod | L major viab | Insulin prom inh | HCT116 bCat-KO | p97 inhibitor
Cc1ccc(-c2csc(=Nc3cccnc3)n2CCCN2CCCC2=O)cc1C | 92.5 | -0.0192 | 19.1 | . | 90.5 | -1.3
CCN(CC)CC#CCC(O)(c1ccccc1)C1CCCC1 (centres undefined) | 90.6 | . | 72.7* | 0.0 | 85.3 | -4.8
CCCCN(C(=O)CN1CCOCC1)c1c(N)n(CC(C)C)c(=O)[nH]c1=O | 102.3 | . | -6.1 | . | 92.2 | 2.2
COc1ccc(C(=O)OC(C)CN2CCOCC2)cc1OC (centres undefined) | 106.3 | . | -6.9 | . | 103.3 | 2.6
Cc1cccc(NC(=S)N(CCCN2CCOCC2)Cc2cn(C)c3ccccc23)c1 | 65.3 | -0.396 | 89.6* | 46.7 | 74.4 | -4.2
c1ccc(CNc2ccc(CNc3ncn[nH]3)cc2)cc1 | 97.9 | -0.694 | 64.3* | 34.2 | 91.7 | 2.5
CC1CN(C2CCN(S(=O)(=O)c3ccc4ccccc4c3)CC2)CC(C)O1 (centres undefined) | . | 0.141 | 93.8* | . | 85.2 | -3.0
O=C1CSC(c2ccccn2)N1c1ccc(C(F)(F)F)cc1 (centres undefined) | . | 0.0335 | . | . | . | -1.4
O=C(CSc1nnc(-c2ccc(O)cc2)n1Cc1ccccc1)NNC(=O)c1ccc(Br)cc1 | 105.6 | -0.628 | -14.2 | 37.0 | 97.8 | 13.5
Cc1[nH]c2ccccc2c1/C=N/NC(=O)C1CC1(c1ccccc1)c1ccccc1 (centres undefined) | 3.4* | 0.861 | 98.7* | -53.9 | 2.7* | 5.0
CCN1C=C(Cc2cccs2)C2=C(C1)C(c1cccs1)C(C#N)=C(N)O2 (centres undefined) | 33.3 | -1.52 | 55.5* | . | 42.5 | 4.1
COC(=O)Nc1ccc(S(=O)(=O)N2CCCC(C(=O)N3CCCCCC3)C2)cc1 (centres undefined) | . | -0.103 | 6.4 | . | . | -0.2
CCOC(=O)N1CCN(C(=O)c2ccc(CSc3ccc(Cl)cc3)cc2)CC1 | . | . | 22.0 | 0.0 | . | -3.0
Cc1cc(Cl)nc2c(C(C)C)cccc12 | . | -0.153 | -10.0 | 18.2 | . | -5.4
Cc1ccc2c(c1)cc(CN(Cc1ccc3c(c1)OCO3)C(=O)c1ccccc1)c1nnnn12 | 72.3 | . | 58.5* | -8.1 | 78.1 | 4.5
COc1ccc(N(CC(=O)Nc2ccc(S(=O)(=O)N3CCOCC3)cc2)S(=O)(=O)c2ccccc2)cc1 | 70.4 | -0.0987 | 58.2* | 13.3 | 76.2 | 3.0
Cc1sc2nc(-c3ccncc3)[nH]c(=O)c2c1-c1ccccc1 | 89.7 | 0.539 | -0.5 | -35.7 | 99.3 | 3.6
COc1cc(C(=O)NNC(=O)Nc2ccc([N+](=O)[O-])cc2)cc(OC)c1OC | . | 1.92 | -5.3 | -33.3 | . | -1.6
CC(C)COc1ccc(C(=O)CCN2CCCCC2)cc1 | 90.2 | . | 96.4* | 0.0 | 91.8 | -4.1
COc1ccc(N2CCN(C(=O)c3cc4c(s3)-c3ccccc3S(=O)(=O)C4)CC2)cc1 | . | 0.0434 | . | . | . | -0.4
CCCCNC(=O)O/N=C(\N)CS(=O)(=O)C(C)(C)C | . | . | . | . | . | 2.5
Cc1c(C(=O)NCCCn2ccnc2)oc2ccccc12 | . | -0.539 | 10.2 | -59.0 | . | 5.9
CCn1c(SCC(=O)N2c3ccccc3CCc3ccccc32)nc2c1c(=O)n(C)c(=O)n2C | . | . | 59.9* | -50.0 | . | 6.7
Clc1ccc(-n2c(SC/C=C/c3ccccc3)nnc2-c2cccnc2)cc1 | 67.2 | 0.804 | 74.0* | -13.9 | 68.5 | -2.3
CSc1ccc2c(c1)N(CCC1CCCCN1C)c1ccccc1S2 (centres undefined) | 1.4* | . | 99.2* | -86.4 | 1.2* | -6.0
COc1ccc(/C=c2\s/c(=C(/C#N)C(=O)NCc3ccco3)n(-c3ccccc3)c2=O)cc1 | 32.3 | . | 61.9* | 32.0 | 27.8 | 3.6
COc1ccc(OC)c(C(=O)CSc2nnc(-c3cccs3)n2C)c1 | 101.5 | 0.597 | -0.6 | 23.5 | 102.0 | 1.2
O=c1c(Oc2ccccc2Br)c(C(F)(F)F)oc2c(CN3CCCC3)c(O)ccc12 | 71.4 | . | 85.7* | -19.2 | 88.0 | 0.8

Screens deposited in PubChem BioAssay by several laboratories.
